# In PubChem BioAssay AID1662 (Broad Institute, 2009):
# About 4,000 (1.3%) of roughly 300,000 compounds were called active. Only a selection was taken, and actives are over-represented in it overall. Unmarked numbers belong to inactive results.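 Rule for the calls: active = mean replicate score, as percent of positive control median, at least 50; inconclusive = mean below 50 but one replicate at or above 50; inactive = mean and every replicate below 50.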
# Assay: kanamycin survival loss of SKKanGAS strain – BacTiter-Glo luminescence, streptokinase expression inhibitor project, primary screen (AID 1662);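 note: strain carries kanamycin resistance gene driven by streptokinase promoter and grows in 40 µg/ml kanamycin; loss of luminescence reflects streptokinase promoter inhibition or plain growth inhibition; 0% = median of DMSO wells and 100% = positive control at its reference dose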
# Conditions: S. pyogenes SKKanGAS, kanamycin growth, 6 h, at 7.5 µM, hits give high values
row,Structure (SMILES),inhibition
1,COc1ccccc1OC(=O)c1ccc(C)c(S(=O)(=O)N2CCOCC2)c1,3.63%
2,Cc1cccc(NC(=O)OC2CN3CCC2CC3)c1 (stereo not given),0.418%
3,O=C(N/N=C/c1c(O)n(C2CC2)c(=S)[nH]c1=O)c1ccccc1,-1.33%
4,CC1(C)C(c2ccccc2)=NC(c2cccnc2)=[N+]1[O-],-22%
5,CCCCCn1c(=O)c(C(=O)NCc2ccccc2)c(O)c2ccccc21,86% (active)
6,CCCCCn1c(=O)c(C(=O)NCc2ccccn2)c(O)c2ccccc21,6.78%
7,O=c1[nH]c(=O)n(Cc2ccccc2)c(O)c1/C=N/Nc1c(F)c(F)c(F)c(F)c1F,6.55%
8,CCCCn1c(=O)c(C(=O)Nc2ccccc2Cl)c(O)c2ccccc21,-1.86%
9,CCCCCCCCCCCCn1ccc(=N)cc1,93.3% (active)
10,CCOP(=S)(OCC)SCOC(=O)NCC(=O)OC,3.28%
11,O=[N+]([O-])c1ccc(C2C3C(c4ccccc4)=NC4(CCCCC4)N32)cc1 (stereo not given),4.96%
12,O=C(Cc1ccccc1)N1CCN(C2CCCCCC2)CC1,4.36%
13,COC(=O)C1=C(c2cc3ccccc3o2)C[C@@H]2CC[C@H]1N2C(=O)NC1CCCCC1,7.09%
14,COC(=O)N(c1ccc(OC)cc1)P1(=S)OCCC(C)O1 (stereo not given),-2.38%
15,O=C(N/N=C/c1c(O)n(Cc2ccccc2)c(=O)[nH]c1=O)c1ccccc1,56.7% (active)
